Hit rate of the full screen: of about 1,300 compounds, about 270 (21%) were called active. Not all results are given here. Entries with a potency or affinity are not part of this list. Unmarked numbers belong to inactive results.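 How the source made its calls: active means dose-dependent rise or fall in viability, either side of zero, with half-maximal concentration at or below a set limit; inconclusive means flat curve at 30 to 70% viability loss, or poor fit; inactive means flat within 30% either way, or potency beyond limit.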

The assay in a line: proliferation inhibition in MITF-low A375 cells – cell-based, cherry-pick samples, set 2, counter-screen for MITF modulator project, dose response (AID 540335).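 Further: A375 human melanoma cells which do not depend on MITF; 0% = median of neutral control wells and 100% = double that signal.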 The conditions noted are these: CellTiter-Glo ATP luminescence, 24 h; series mostly up to 35 µM; activity change, negative = decreased viability: at the top concentration. In general terms: Counterscreens check selectivity or assay interference.
Take `CS(=O)(=O)c1ccc(C(=O)OCC(=O)NCc2cccs2)cc1[N+](=O)[O-]`: the “activity change, negative = decreased viability” value is 17.8%. Consider `Cn1cccc1C(=O)NC(=O)COC(=O)c1ccc(S(C)(=O)=O)c([N+](=O)[O-])c1`, for which the “activity change, negative = decreased viability” value is 11.1%. `O=C(CCl)N1N=C(c2ccco2)CC1c1cccs1` (configuration not stated): the “activity change, negative = decreased viability” value is -31.6%. For `CC(C)C(=O)N1CCN(c2ccc(NC(=O)c3ccc([N+](=O)[O-])o3)cc2Cl)CC1` the value was 29.3%; for `CCCCC[n+]1ccn(C2=C([O-])c3ccccc3C(=O)/C2=N\S(=O)(=O)c2ccccc2)c1`, -11%.

For the compound `O=C(Nc1ccc2c(c1)OCCO2)c1coc2ccccc2c1=O`, the “activity change, negative = decreased viability” value was -0.104%. As for `COc1cc(CN2CCC(C(=O)NCCC(C)C)CC2)ccc1OCc1ccccc1`, the “activity change, negative = decreased viability” value was 5.82%. As to `COc1cc(CN2CCC(C(N)=O)CC2)ccc1OCc1ccccc1`, the “activity change, negative = decreased viability” value was 0.046%. With `CCN1CCc2c(sc(NC(=O)c3ccc(S(=O)(=O)N4CCCC4)cc3)c2C(=O)NC)C1`, the “activity change, negative = decreased viability” value is -9.91%. For `Cc1ccc(NC(=O)c2cc(N3C(=O)C=CC3=O)ccc2N2CCOCC2)cc1` the value was -16.9%. For `O=C(Nc1ccc(S(=O)(=O)NC2=NCCCCC2)cc1)c1ccc([N+](=O)[O-])s1` the value was -24.7%; for `Cc1ccc2sc(N(CCCN(C)C)C(=O)c3ccc(S(=O)(=O)N(C)C4CCCCC4)cc3)nc2c1C`, -39.9%; for `Cc1ccc2nc(NC(=O)CCCC(=O)O)sc2c1`, 12%. As for `COc1ccc(S(=O)(=O)N2CCCCC2)cc1NC(=O)c1ccc([N+](=O)[O-])o1`, the “activity change, negative = decreased viability” value was -19.1%.

For the compound `Cn1c(SCC(=O)N/N=C/c2ccc([N+](=O)[O-])s2)nnc1-c1ccccc1`, the “activity change, negative = decreased viability” value is -30.7%. For `CC(=O)OCCCNc1cc(Sc2ccc(Cl)cc2)c2nonc2c1[N+](=O)[O-]`, the “activity change, negative = decreased viability” value is -14.9%. For `CCN1CCCC1CNC(=O)c1ccc2c(c1)NC(=O)/C(=C\c1ccc(C)cc1)S2` (configuration not stated) the value was -95.9%; for `COc1cccc(/C=C2/Sc3ccc(C(=O)NCCN4CCCC4)cc3NC2=O)c1`, -4.96%; for `CCN1CCCC1CNC(=O)c1ccc2c(c1)NC(=O)/C(=C\c1ccc(OC)c(OC)c1)S2` (configuration not stated), 0.004%. In the case of `O=C1Nc2cc(C(=O)NCCN3CCCCCC3)ccc2S/C1=C\c1ccccc1` it was -25.8%; in that of `COC(=O)[C@@H]1C[C@]2(OC(=O)c3ccccc3)C=CC(=O)C[C@@H]2N1C(=O)OCc1ccccc1`, 5.93%. As to `COc1ccccc1NS(=O)(=O)c1cccc(C(=O)N/N=C/c2ccc([N+](=O)[O-])o2)c1`, the “activity change, negative = decreased viability” value is -30.3%. For `Cc1ccccc1OCC(=O)N/N=C/c1ccc([N+](=O)[O-])o1` the value was -16.2%. On to `O=C(COc1ccccc1)N/N=C/c1ccc([N+](=O)[O-])o1`, for which the “activity change, negative = decreased viability” value is -8.29%. Consider `C=Cc1ncc(OC)c2c1[nH]c1ccccc12`, for which the “activity change, negative = decreased viability” value was 14.5%.

Regarding `O=[N+]([O-])c1cccc2c(N3CCCC3)ccnc12`, the “activity change, negative = decreased viability” value was -26.5%. For `CCN1CCN(c2ccc(NC(=O)c3ccc([N+](=O)[O-])o3)cc2Cl)CC1` the value was -0.148%; for `O=C(C[n+]1cccc2ccccc21)c1ccc([N+](=O)[O-])cc1`, -6.09%; for `Cc1cc(C)n(-c2ccc(C(=O)Nc3ccc(C)c(S(=O)(=O)N4CCOCC4)c3)cc2)n1`, -12.6%.

For `CS(=O)(=O)c1nc(-c2ccc(F)cc2)cc(C(F)(F)F)n1`, the “activity change, negative = decreased viability” value is 38.8%. In the case of `CCn1c(/C=C/N(C)c2ccccc2)[n+](CC)c2ccc(Cl)cc21` it was -36.6%; in that of `CCOC(=O)c1ccc2c(c1)n(CC)c(/C=C/N(C)c1ccccc1)[n+]2CC`, -19.5%; in that of `Oc1cc(NCCN2CCOCC2)cc2cccnc12`, -26.1%.

For the compound `O=C(N/N=C\c1cc(Br)ccc1O)c1ccc(S(=O)(=O)N2CCCCC2)cc1`, the “activity change, negative = decreased viability” value is -15.3%. In the case of `O=C(N/N=C/c1cc(Cl)ccc1O)c1ccncc1` it was -31%. For `O=C1c2cc(F)ccc2-n2c1nc1ccccc1c2=O` the value was -37.3%; for `CCOC(=O)CSC1=NC(=O)/C(=C\c2ccc(Cl)cc2)S1`, -2.2%; for `O=C(N/N=C/c1ccc(F)cc1)c1c(O)c2ccccc2[nH]c1=O`, -19.2%. On to `O=C1/C(=C/c2ccccc2[N+](=O)[O-])COc2ccccc21`, for which the “activity change, negative = decreased viability” value is 116%.

Regarding `Cc1ccc(-c2cn(-c3ccc(SC(F)F)cc3)c3[n+]2CCC3)cc1`, the “activity change, negative = decreased viability” value was -14.1%. In the case of `O=c1c(Cl)c2oc3ccccc3nc-2c2ccccc12` it was -8.83%; in that of `COc1cccc(-c2nnc3n2N=C(C(C)(C)C)CS3)c1`, -24.4%; in that of `O=C(CCl)Nc1ccc(-c2ccccc2)cc1`, -39.9%.

Turning to `COc1ccc(S(=O)(=O)N(C(C)=O)c2ccc(OC(C)=O)c3ccccc23)cc1[N+](=O)[O-]`, the “activity change, negative = decreased viability” value is -31.6%. In the case of `CS(=O)(=O)c1ccc2nc(NC(=O)c3ccccc3)sc2c1` it was -10.8%. For `CC1=C/C(=N\NC(=S)Nc2cccnc2)CC(C)(C)C1` the value was -15.5%.

As to `O=C(CCl)Nc1cccc(-c2cnc3ccccc3n2)c1`, the “activity change, negative = decreased viability” value was -29.9%. For `Nc1nc2ccccc2n1/N=C/c1ccc([N+](=O)[O-])s1` the value was -21%. In the case of `CC1CN(C(=O)CCC(=O)NCCCN2CCC(Cc3ccccc3)CC2)c2cc(Cl)ccc2O1` (configuration not stated) it was -37.2%. In the case of `Clc1ccc(-c2c[n+](Cc3cccc(Cl)c3)c3n2CCC3)cc1` it was 3.73%; in that of `COc1ccc(C(=O)NCCSc2ccccc2C)cc1`, -8.17%; in that of `COc1ccc(/C=C2\Sc3ccc(C(=O)NCCN4CCCCCC4)cc3N(C)C2=O)cc1`, -19.8%. Regarding `Nc1c(N(CCC2=CCCCC2)C(=O)COc2ccc([N+](=O)[O-])cc2)c(=O)[nH]c(=O)n1Cc1ccccc1`, the “activity change, negative = decreased viability” value was -29%. Take `CN1CCN(c2ccc(NC(=O)c3ccc([N+](=O)[O-])o3)cc2Cl)CC1`: the “activity change, negative = decreased viability” value is -1.44%. In the case of `CN1CCN(c2ccccc2NC(=O)c2ccc([N+](=O)[O-])o2)CC1` it was -26.5%.

Turning to `CC(=O)SC(C[N+](=O)[O-])c1cn(C(C)=O)c2ccccc12` (configuration not stated), the “activity change, negative = decreased viability” value was 22.6%. For `CC(C)(C)C(=O)Cn1ncc(Cl)c(Cl)c1=O`, the “activity change, negative = decreased viability” value was 55.4%. In the case of `C=C1C(=O)O[C@@]23[C@H]1CC[C@@H](C)[C@@H]2CC[C@@]1(C)O[C@@H]31` it was 2.09%; in that of `CCCC(=O)N1CCN(c2ccc(NC(=O)c3ccc([N+](=O)[O-])o3)cc2)CC1`, 11.4%; in that of `CCN(CC)CCNC(=O)c1ccc(NC(=O)c2cccc(S(=O)(=O)N3c4ccccc4CC3C)c2)cc1` (configuration not stated), -12.4%. Consider `O=C(/C=C/c1ccc(Cl)c([N+](=O)[O-])c1)c1ccc(O)cc1`, for which the “activity change, negative = decreased viability” value is 24.9%. Regarding `O=C(Nc1ccc(N2CCN(C(=O)c3ccc(Cl)cc3)CC2)cc1)c1ccc([N+](=O)[O-])o1`, the “activity change, negative = decreased viability” value was 20.7%. For `O=C(N/N=C/c1ccc([N+](=O)[O-])s1)c1ccccc1Br` the value was -17.8%; for `COc1cc(NC(=O)c2ccc([N+](=O)[O-])o2)ccc1NC(=O)c1cccs1`, -28.9%; for `CN(C(=O)/C=C/c1ccc([N+](=O)[O-])s1)c1ccccc1`, -12.6%.

`Cc1scc(C(=O)N/N=C/c2ccc([N+](=O)[O-])o2)c1C`: the “activity change, negative = decreased viability” value was -10.2%.

For `CCCCCCN1C=CC(=C2C(=O)c3ccccc3C2=O)C=C1`, the “activity change, negative = decreased viability” value was -11.3%. With `O=C1CN(C(=O)Cn2ncc(Cl)c(Cl)c2=O)c2ccccc2N1`, the “activity change, negative = decreased viability” value was 36.1%. Take `Cc1ccc(C(=O)N/N=C/c2ccc([N+](=O)[O-])s2)cc1`: the “activity change, negative = decreased viability” value is -10.8%. For `Cc1ccc(C)c(C(=O)Cn2ncc(Cl)c(Cl)c2=O)c1` the value was 78.1%.

With `C=CCNc1nc(-c2ccccn2)nnc1-c1ccccc1`, the “activity change, negative = decreased viability” value is -21.7%. For `Clc1cccc(-c2nc(-c3ccccn3)no2)c1` the value was -22.9%; for `O=C(Nc1ccc(S(=O)(=O)N2CCCCCC2)cc1)c1[nH]ncc1[N+](=O)[O-]`, -21%; for `O=C(O)c1ccc(N/N=C/c2ccc(OC(=O)c3cccc(Cl)c3)cc2)cc1`, 1.31%.

Turning to `CC(C)CC(=O)NC(c1cccs1)c1ccc2cccnc2c1O` (configuration not stated), the “activity change, negative = decreased viability” value was -35.5%. In the case of `O=C(CCl)Nc1ccc(Sc2ccc(NC(=O)CCl)cc2)cc1` it was 75.1%; in that of `COc1ccccc1-c1nc(-c2ccc(C)nc2OC)no1`, 10.9%; in that of `COc1ccccc1-c1nnc(-c2ccc(C)cc2)o1`, 7.71%. On to `Cn1c(SC2=CS(=O)(=O)c3ccccc32)nc2ccccc21`, for which the “activity change, negative = decreased viability” value was -10.8%.

As to `CCN1CCc2c(sc(NC(=O)c3ccc(S(=O)(=O)N4CCCCCC4)cc3)c2C(=O)NC)C1`, the “activity change, negative = decreased viability” value is -9.09%. In the case of `CC1(C)CC(NC(=O)c2ccc(Cl)c(S(=O)(=O)N(Cc3ccccc3)c3ccccc3)c2)CC(C)(C)N1` it was -56.2%; in that of `COc1ccc(C(C(=O)NC2CCCCC2)N(C(=O)CCl)c2ccc(OC)cc2)cc1` (configuration not stated), -7.56%; in that of `C#CC(=O)N(c1ccc(OC)cc1OC)C(C(=O)NC1CCCC1)c1cccs1` (configuration not stated), -6.23%.

With `C(#Cc1ccccc1)C[N+]1(CC#Cc2cccc3ccccc23)CCCC1`, the “activity change, negative = decreased viability” value is -24.6%. For `CCOc1ccc2nc(C)cc(Nc3cccc([N+](=O)[O-])c3)c2c1` the value was -48.8%; for `CC(=O)OCCNc1cc(Sc2nc3ccccc3[nH]2)c2nonc2c1[N+](=O)[O-]`, 1.78%. In the case of `O=C(Nc1cc(-c2nc3ncccc3o2)ccc1Cl)c1ccc([N+](=O)[O-])o1` it was -5.78%; in that of `O=C(O)c1cccc(N/N=C/c2ccc(OC(F)(F)F)cc2)c1`, 14.9%; in that of `O=C(Cn1ncc(Cl)c(Cl)c1=O)NCC1CCCCC1`, -26.7%.

Take `COc1ccc(C(=O)/C=C(\C)Nc2ccc3c(c2)OCO3)cc1`: the “activity change, negative = decreased viability” value is 0.308%. In the case of `O=C(CSc1ccccn1)c1ccc2c(c1)OCO2` it was 9.9%; in that of `Cc1cc(C(=O)CN2C(=O)c3ccccc3S2(=O)=O)c(C)n1-c1ccccc1`, 6.79%. As for `Cc1cccnc1NC(=O)NC(=O)c1ccc(C(C)(C)C)s1`, the “activity change, negative = decreased viability” value was 3.2%. For `COc1ccc(CCn2c(=S)[nH]c3cc(C(=O)NCc4ccco4)ccc3c2=O)cc1OC` the value was -33.1%. In the case of `Cc1cc(C)c2sc(N(CCCN(C)C)C(=O)COc3ccc(Cl)cc3)nc2c1` it was -86.6%; in that of `CN(C)CCCNc1nc2sc3c(c2c(=O)n1CCc1ccccc1)CCCCC3`, -16.3%; in that of `COc1ccc(-n2cc(-c3ccc(C)cc3)[n+]3c2SCC3)cc1`, -17.9%.

Regarding `O=C(NCC1CCCCC1)C1(CC2CC(c3cccc(Br)c3)=NO2)CCNCC1` (configuration not stated), the “activity change, negative = decreased viability” value was -96.6%. For `Cc1ccc(C(C)C)c(OCc2nn(CC(=O)c3ccc(Cl)cc3)c3[n+]2CCCCC3)c1` the value was -95.6%; for `CCOC(=O)N1C(=O)[C@@](CC)(c2ccccc2)N1C(=O)OCC`, 4.08%. For `O=C(N/N=C/c1ccc([N+](=O)[O-])o1)c1ccccc1-n1cccc1` the value was -22.6%. For `COC(=O)C1=C(C)N(Cc2ccccc2)C(=NCC(C)C)N[C@H]1c1cccc(C(F)(F)F)c1` the value was -96.9%.

For the origin of these results see PubChem BioAssay AID540335 (Broad Institute, 2011).
